Bioassay records: PubChem, National Center for Advancing Translational Sciences (NCATS)
Tb PYK inh: T. brucei pyruvate kinase inhibition | Q57TT1 | TbPYK enzyme, Kinase-Glo Plus ATP luminescence, 45 min | Potency, µM (series often up to 76.8 µM), for inactives: at the top dose activity, negative = inhibition, usual class: inhibitors | actives 0.12% (n = 410,000); note: nearly all actives have a fitted effect of over 50% in size
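ADP (130 uM final) triggers the TbPYK reaction after compound addition; incubation is 45 min at room temperature. Kinase-Glo Plus is then added and luminescence imaged. Normalized data are fitted to concentration-effect curves.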
FMDV inh: blocks foot and mouth disease virus. FMDV antiviral cell-based qHTS. Potency, µM (series often up to 57.9 µM), for the others: at the top dose activity change, negative = inhibition, hits mostly inhibitors. actives 1.2% (n = 410,000); calls by dose curve; tested in HEK293T cells; note: read-out not given here; nearly all actives have a fitted effect of over 45% in size
Sm TGR block: inhibitors of Schistosoma mansoni thioredoxin glutathione reductase; Q962Y6; purified TGR, DTNB reduction, TNB absorbance 405 nm; actives 3% (n = 360,000); AID 485364; Potency, µM (series often up to 114 µM), without a hit: top-dose activity change, negative = inhibition, hits mostly inhibitors; note: nearly all actives have a fitted effect of over 60% in size
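Kinetic colorimetric format: TGR-catalysed, NADPH-driven DTNB reduction monitored via TNB absorbance. Enzyme dispensed at 20 nM; compound exposure 15 min at room temperature before reaction start.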
RE007 growth inh: less growth of the S. pombe RE007 Vpr strain. S. pombe RE007 Vpr strain, BacTiter-Glo ATP luminescence, 24 h. Potency, µM (doses to about 92.2 µM), inactives show at the top dose activity change, negative = less growth, hits mostly inhibitors. actives 0.21% (n = 360,000). AID 651644; active = well fitted falling curve with a large enough effect; inconclusive = small, poorly fitted or top-dose-only effect; inactive = no such curve, though single readings can be large or run the other way; note: nearly all actives have a fitted effect of over 50% in size
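Fission yeast strain RE007, carrying one chromosomally integrated HIV-1 vpr copy, was seeded at OD 0.01 in PMG+AL medium with 23 nL pinned compound. After 24 h at 30 °C and 99% humidity, viability was read by BacTiter-Glo luminescence.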
Starred values were filed as active, the others as inactive; ? = inconclusive; . = not tested or not shown; ! = a repeat was not active; [ ] = dose if it differs, or a comment. An excerpt weighted towards active compounds, which were near 3.7% of everything screened. Unless noted, calls come from the whole dose curve; as a rule, active = well fitted curve in the direction sought with a large enough effect; inconclusive = small, poorly fitted or top-dose-only effect, or another doubt; inactive = no such curve, though single readings can be large; an effect the other way counts as inactive or inconclusive. % is set by controls: 0 for no effect and ±100 for the full control effect; potency is the fitted concentration of half-maximal effect.

SMILES	Tb PYK inh	FMDV inh	Sm TGR block	RE007 growth inh
O=C(NCCCN1CCN(c2ccc(F)cc2)CC1)c1ccc2nc(Cc3ccccc3)oc2c1	-1.8%	11.2µM*	-1.3%	.
Oc1ccccc1Oc1ncc(Br)c(N2CCOCC2)n1	1.3%	-28.8%	-3.8%	6.0%
COc1ccccc1CNC(=O)CCS(=O)(=O)c1ccc2c(c1)CC(C)N2C(=O)C1CC1 (configuration not stated)	-8.4%	-4.3%	-6.3%	-5.4%
O=C(c1cc(-c2cccc(Cl)c2)nc2ccccc12)N1CCN(c2ccccn2)CC1	-1.2%	-28.6%	16.9%	15.8%
Cc1cccc(N2CCN(C(=O)c3cc4c(=O)n(C)c5ccccc5c4n3C)CC2)c1C	-0.1%	31.6µM*	1.7%	3.3%
COc1ccc(/C=N/NC(=O)c2cccnc2)cc1COc1ccc([N+](=O)[O-])c(C)c1	-0.8%	39.8µM*	0.7%	-6.2%
COc1ccccc1NC(=O)C1Cc2ccccc2CN1C(=O)c1ccco1 (configuration not stated)	3.4%	8.3%	31.6µM*	-9.9%
COc1ccc(N(CC(=O)Nc2ccc(OC)cc2OC)S(=O)(=O)c2ccccc2)cc1	-0.8%	-3.0%	-4.4%	2.3%
Cc1cc(-c2csc(NCc3ccccc3)n2)c(C)n1C	?	-2.6%	-34.1%	1.0%
C=C1C(=O)O[C@@H]2[C@H]3O[C@]3(C)CC/C=C(\C)CC[C@@H]12	4.7%	31.6µM*!	.	-12.7%[18.4 µM]
COc1ccc(C(C[N+](=O)[O-])c2c(C)cc3ccccn23)cc1 (configuration not stated)	-5.2%	-24.6%	28.2µM*	?
COc1cc(-c2n[nH]c(=S)n2-c2ccc(C)cc2)cc(OC)c1OC	8.91µM*	3.2%	9.6%	9.2%
COc1cccc(C(=O)NC(=S)Nc2cccnc2)c1	-9.7%	14.3%	56.2µM*	-21.4%
COc1ccc(C(C[N+](=O)[O-])c2c(C)[nH]n(-c3ccccc3)c2=O)cc1 (configuration not stated)	-8.8%	-1.2%	17.8µM*	11.2µM*
CCOC(=O)C1=C(c2ccccc2)OC(N)=C(C#N)C1c1cccs1 (configuration not stated)	-25.0%	-2.0%	44.7µM*	13.5%
CCC(=O)O[C@]1(C(=O)CCl)[C@@H](C)CC2C3C[C@H](F)C4=CC(=O)C=CC4(C)[C@@]3(F)C(O)CC21C (some centres not stated)	-4.6%	.	.	.
C[C@@H]1CN(Cc2ccc3c(c2)CN(C(=O)c2ccc(Oc4ccccc4)o2)CCO3)C[C@H](C)O1	.	-15.6%	.	.
O=C(N/N=C/C(Cl)=C/c1ccccc1)c1ccccn1	1.3%	50.0%	.	-19.3%
COc1cc(/C=C/C(=O)N2C(=O)c3cccc(N)c3C2=O)cc(OC)c1OC	5.3%	-26.8%	-8.7%	7.2%
N#CC1(N2CCCCC2)CCCCC1	6.5%	.	.	.
Cc1nc2sc(C(=O)O)c(N)c2c2c1COC(C)(C)C2	?	-1.6%	0.0%	15.3%
C=CCNC(=S)N/N=C/c1ccc(-c2ccc(OC)cc2)o1	4.6%	14.1µM*	.	-11.0%
Cn1nnnc1Sc1ncnc2scc(-c3cc4ccccc4o3)c12	-6.2%	17.8µM*	-20.6%	.
COc1ccccc1C(=O)N/C(=C/c1ccco1)C(=O)Nc1cccc(C(=O)O)c1	?	-3.2%	50.1µM*	17.3%
CN(CCCC1CCCC1)C(=O)CC1C(=O)NCCN1Cc1ccc(F)cc1 (configuration not stated)	1.2%	-0.4%	28.2µM*	8.0%
Cc1nc(SC2CC(=O)N(c3ccccc3)C2=O)n[nH]1 (configuration not stated)	-7.4%	2.7%	.	?
COc1ccc(OC)c(C2CC(=O)Oc3c2c(=O)n(C)c2ccccc32)c1 (configuration not stated)	1.2%	-18.7%	-16.6%	.
